Inconclusive results are not listed. Where a call stands in place of a potency, no number is given. The source made the active and inactive calls. Calls come from the whole dose curve; as a rule, active = well fitted inhibition curve with a large enough effect in the repeat runs; inconclusive = weak or mixed curves; inactive = flat fitted curve, though single readings scatter.

A short description of this experiment: qHTS assay to identify small molecule HDAC inhibitors (AID 1259364). Note: top concentration of the series differs between compounds; nearly all actives have a fitted effect of over 45% in size. The conditions noted are these: HCT-116 HDAC-Glo I/II luminescence, 2 h; series mostly up to 92.4 µM. The source says: U.S. Tox21 Program National Center for Advancing Translational Sciences [NCATS] NIH Chemical Genomics Center [NCGC] U.S. Environmental Protection Agency [EPA] National Institutes of Environmental Health Sciences [NIEHS] National Toxicology Program [NTP] U.S. Food and Drug Administration [FDA] Tox21 Assay Overview: Histone deacetylases (HDACs) are a group of epigenetic enzymes that regulate gene expression by histone deacetylation. HDACs are capable of introducing epigenetic modifications and such aberrations contribute to the onset and progression of several human diseases, thus making HDACs a popular therapeutic target. For identifying endogenous class I/II HDAC inhibitors a homogenous, luminogenic HDAC I/II cell based assay was used to measure the relative activity of class I and II HDACs from cells. Wild type HCT-116 cells were used to screen Tox21 libraries for identifying class I/II HDAC inhibitors.
Tox21 Assay Protocol Summary: HCT-116 cells were dispensed at 1,500 per well in 5uL of culture medium into white solid bottom 1536-well plates (Greiner Bio-One, Monroe, NC) using a Multidrop Combi (Thermo Scientific, Waltham, MA) dispenser. The assay plates were incubated at 37 C and 5% CO2 for an overnight, and then 23nL of compounds dissolved in DMSO and positive control were transferred using a Pintool station (Wako, San Diego, CA). The assay plates were incubated at 37C and 5% CO2 for 2hr. After compound treatment, 4uL of HDAC-Glo reagent (Promega Corporation, Madison, WI) was added to each well of the assay plates using Flying Reagent Dispenser (FRD, Aurora Discovery, San Diego, CA) and incubated the assay plates at room temperature for 30min. The luminescence signal was quantified using a ViewLux plate reader (Perkin Elmer, Shelton, CT).
Take `C=CCc1ccc(OC)c(OC)c1`: the Potency entry was “inactive”.
With `CN1C(=O)CC[C@H]1c1cccnc1`, the Potency result is “inactive”.
For the compound `CCOC(=O)c1ccc(N)cc1`, the Potency result is “inactive”.
With `CCCOC(=O)c1ccccc1`, the Potency entry is “inactive”.
`CCOC(=O)n1ccn(C)c1=S`: the Potency entry was “inactive”.
Turning to `COc1ccc(N)c(C)c1`, the Potency entry was “inactive”.
In the case of `CC1(C)S[C@@H]2[C@H](NC(=O)COc3ccccc3)C(=O)N2[C@H]1C(=O)O`, the Potency entry is “inactive”.
As to `O=C(O)c1ccc(C(=O)O)c(C(=O)O)c1`, the Potency result is “inactive”.
Consider `CC(CCl)OP(=O)(OC(C)CCl)OC(C)CCl` (stereo not given), for which the Potency result is “inactive”.
Consider `CC(C)(C#N)c1cc(Cn2cncn2)cc(C(C)(C)C#N)c1`, for which the Potency result was “inactive”.
As to `CC(CCO)CC(C)(C)C` (stereo not given), the Potency entry was “inactive”.
Regarding `COC(=O)c1cccnc1`, the Potency result is “inactive”.
As for `CCCCCCCCCCCCCCCCO`, the Potency entry is “inactive”.
Turning to `CCCCOC(=O)c1ccc(N)cc1`, the Potency entry is “inactive”.
For `CC1(C)OC[C@@H]2O[C@@]3(C(=O)O)OC(C)(C)O[C@H]3[C@@H]2O1`, the Potency result is “inactive”.
On to `O=C(O)c1ccc(S(=O)(=O)N(Cl)Cl)cc1`, for which the Potency result is “inactive”.
With `CC(C)CC(=O)CC(C)CC(C)C` (stereo not given), the Potency entry was “inactive”.
With `Clc1ccccn1`, the Potency entry is “inactive”.
For the compound `C=CC[N+](C)(C)CC=C`, the Potency entry is “inactive”.
Turning to `CC1(C)NC(=O)NC1=O`, the Potency entry was “inactive”.
Consider `NCCCCCCN`, for which the Potency entry is “inactive”.
Next, `COc1ccc(OC)cc1`: “inactive”.
The same measure for `CCNc1ccccc1`: “inactive”.
Next, `CCCCCCCCCCCCCCCC(=O)OC(C)C`: “inactive”; `CCCCCCCCCCO`: “inactive”.
As to `C=C(C)CNCC`, the Potency result is “inactive”.
On to `CCOCC(=O)O`, for which the Potency entry is “inactive”.
For the compound `O=[N+]([O-])c1ccc2nc[nH]c2c1`, the Potency entry was “inactive”.
For `C=C(C)C(=O)OCC(C)C`, the Potency entry was “inactive”.
The same measure for `Cc1ccc2ncccc2c1`: “inactive”.
The same measure for `O=C(O)CCCCCCCCC(=O)O`: “inactive”; for `CC1(C)CC(N)CC(C)(CN)C1` (stereo not given): “inactive”; for `CCO[Si](CCC#N)(OCC)OCC`: “inactive”.
Regarding `NCCNCCN`, the Potency entry is “inactive”.
Next, `CCCCCC(=O)O`: “inactive”.
As for `CN(C)CCOC(=O)COc1ccc(Cl)cc1`, the Potency entry was “inactive”.
As for `O=C(O)c1ccccc1C(=O)O`, the Potency result is “inactive”.
On to `C[C@]12CC[C@@H]3c4ccc(O)cc4CC[C@H]3[C@@H]1C[C@@H](O)[C@@H]2O`, for which the Potency entry is “inactive”.
As to `Cc1ccc([N+](=O)[O-])cc1S(=O)(=O)O`, the Potency entry was “inactive”.
Regarding `CC(C)(Oc1ccc(CCNC(=O)c2ccc(Cl)cc2)cc1)C(=O)O`, the Potency result was “inactive”.

The values are drawn from PubChem BioAssay (Tox21).
